PubChem BioAssay (NCI)
About 83,000 compounds went through this panel and 20% of them were active in at least one assay; those are over-represented in the sample as a whole.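 Plates (96-well) were seeded with cells, treated with compound at one concentration, and incubated for 48 hours before percent growth was determined.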 A number with no mark means an inactive call. Activity calls are given as the source filed them. The calls were made as follows: active = growth percent below 10; inactive = the rest.

Assays:
Experiment in all cases: NCI-60 one-dose screen, 48 h (100 = growth as untreated, 0 = no growth, -100 = all killed)
Conditions in all cases: 10 µM unless noted
NCI-H23 lung = system: NCI-H23 lung
NCI-H226 lung = system: NCI-H226 lung
NCI-H322M lung = system: NCI-H322M lung
HOP-62 NSCLC = system: HOP-62 NSCLC
NCI-H460 lung = system: NCI-H460 lung
HOP-92 NSCLC = system: HOP-92 NSCLC
NCI-H522 lung = system: NCI-H522 lung
A549/ATCC NSCLC = system: A549/ATCC NSCLC
786-0 renal = system: 786-0 renal
COLO 205 colon = system: COLO 205 colon
DU-145 prostate = system: DU-145 prostate
K-562 leukemia = system: K-562 leukemia
MALME-3M melanoma = system: MALME-3M melanoma
MDA-MB-231 breast = system: MDA-MB-231 breast
RXF 393 renal = system: RXF 393 renal
SF-268 CNS = system: SF-268 CNS
SF-295 CNS = system: SF-295 CNS
SF-539 CNS = system: SF-539 CNS
UACC-257 melanoma = system: UACC-257 melanoma
M14 melanoma = system: M14 melanoma

SMILES	growth (NCI-H23 lung)	growth (NCI-H226 lung)	growth (NCI-H322M lung)	growth (HOP-62 NSCLC)	growth (NCI-H460 lung)	growth (HOP-92 NSCLC)	growth (NCI-H522 lung)	growth (A549/ATCC NSCLC)	growth (786-0 renal)	growth (COLO 205 colon)	growth (DU-145 prostate)	growth (K-562 leukemia)	growth (MALME-3M melanoma)	growth (MDA-MB-231 breast)	growth (RXF 393 renal)	growth (SF-268 CNS)	growth (SF-295 CNS)	growth (SF-539 CNS)	growth (UACC-257 melanoma)	growth (M14 melanoma)
CS(=O)(=O)Nc1cc(-c2ccc3ncnc(N4CCc5cc(F)c(Cl)cc54)c3c2)cnc1Cl	4.88% (active)	8.15% (active)	8.81% (active)	27.8%	12.1%	-20.7% (active)	17.7%	-3.2% (active)	4.55% (active)	-1.45% (active)	10.5%	35.8%	-21.2% (active)	-17.8% (active)	-5.59% (active)	14.9%	-23.8% (active)	-22.7% (active)	-2.81% (active)	9.59% (active)
Nc1nn2c(-c3cc4ccccc4oc3=O)ccnc2c1N=Nc1ccccc1	12.5%	35.1%	65.4%	22.3%	44.4%	30.2%	25.3%	100%	41.4%	114%	90.6%	67.2%	81.9%	-34.8% (active)	2.06% (active)	61.8%	72.3%	-62.4% (active)	109%	92.1%
Fc1ccc(Nc2nnc(-c3c[nH]c4ccccc34)o2)cc1	85.7%	70.2%	94.5%	71%	91.9%	58.2%	48.7%	77.5%	94.7%	127%	98%	66.9%	80.8%	60.8%	93.9%	73.1%	84.1%	71.2%	92.7%	102%
O=c1ccc(Cn2c(C(F)(F)F)cc3c(Cl)ncnc32)c[nH]1	17.7%	116%	67.2%	94.7%	32.5%	78.6%	-77.1% (active)	105%	102%	62.6%	86.3%	3.37% (active)	91.4%	52.6%	86.5%	-22.9% (active)	97.6%	87.4%	24%	-51.5% (active)
O=C(Nc1ccc(F)cc1)Nc1nc2ccc([N+](=O)[O-])cc2s1	-11.8% (active)	1.42% (active)	7.52% (active)	-0.8% (active)	-3.01% (active)	-3.56% (active)	-23.7% (active)	6.83% (active)	1.6% (active)	-77.5% (active)	24.2%	6.19% (active)	-17.9% (active)	-2.3% (active)	-14.9% (active)	18%	-46% (active)	7.13% (active)	-12.8% (active)	-3.58% (active)
O=C1Nc2ccc(F)cc2/C1=C/C(=O)c1cc2ccccc2oc1=O	96.1%	86%	104%	97.3%	104%	94.7%	-7.22% (active)	108%	112%	105%	111%	33.9%	71.2%	91.8%	83.4%	106%	108%	105%	96.3%	89.1%
COc1ccc(C(=O)c2c(N)c(C#N)cn2-c2ccc([N+](=O)[O-])cc2)cc1	103%	102%	100%	83.4%	108%	102%	85.1%	103%	109%	105%	109%	104%	102%	99%	94.2%	99.6%	91.9%	95.7%	111%	113%
COc1cncc(-c2ccc3ncnc(N4CCc5ccc(Cl)cc54)c3c2)c1	8.73% (active)	31.8%	-2.19% (active)	51.3%	51.8%	-56.9% (active)	36.6%	29.9%	-74.2% (active)	38.4%	24.6%	12.6%	44.2%	29.4%	-18.1% (active)	46.7%	20.3%	33.2%	63.5%	-52.4% (active)
Cc1nn(-c2ccccc2)c2nc(C)n(CC(=O)N/N=C/c3cccc([N+](=O)[O-])c3)c(=O)c12	102%	100%	98.1%	96.1%	106%	91.9%	92.7%	91.9%	84%	120%	105%	91%	99%	78.5%	84.2%	96.5%	101%	95.3%	101%	107%
Cc1ccc(S(=O)(=O)N(CCn2ccnc2[N+](=O)[O-])CCn2ccnc2[N+](=O)[O-])cc1	104%	100%	107%	108%	109%	106%	91.5%	102%	101%	111%	106%	95.7%	111%	104%	84.3%	111%	109%	97.6%	108%	97.6%
Clc1ccc(-c2nc3c4c(-c5ccccc5)c(-c5ccccc5)n(Cc5ccccc5)c4ncn3n2)cc1	2.75% (active)	-3.39% (active)	21%	19.8%	3.08% (active)	-23.1% (active)	-28.5% (active)	14.1%	5.51% (active)	-59.2% (active)	22.7%	4.9% (active)	4.59% (active)	0.484% (active)	-11.3% (active)	20.4%	-14.1% (active)	7.91% (active)	3.18% (active)	15.4%
COc1ccc2[nH]cc(-c3cc4nc(-c5cn(C)c6ncc(Br)cc56)cc(N)n4n3)c2c1	-76.7% (active)	-31.6% (active)	-47.5% (active)	-50.2% (active)	-51.3% (active)	-79.2% (active)	-64.9% (active)	-69.8% (active)	-95% (active)	-75.5% (active)	-70.7% (active)	-27.4% (active)	-87% (active)	-83.8% (active)	-77.2% (active)	-44% (active)	-77.4% (active)	-95.4% (active)	-82.3% (active)	-85.2% (active)
COc1c2c(c(Br)c3c1C(CCc1ccccc1)N(C)CC3)OCO2 (stereo not given)	16.4%	51.7%	38.5%	68.2%	23.5%	22.6%	56.9%	45.9%	47.6%	29.6%	56.7%	28.1%	63.7%	39.9%	72.9%	45.7%	40.6%	-8.69% (active)	64.9%	29%
O=CNc1cccc(-n2cnc3cc(-c4ccc(O)cc4)ccc32)c1	34.6%	-0.208% (active)	68.1%	42.6%	16.7%	71.7%	-6.53% (active)	42.9%	39.1%	39%	43.7%	12.2%	42.8%	55.3%	11%	40.7%	25.5%	-6.56% (active)	84.7%	57.2%
O=C(NNC(=O)c1ccc(OCc2nc3ccc(Cl)cc3[nH]2)cc1)Nc1ccc(Cl)c(Cl)c1	47%	93%	47.6%	65.4%	27.5%	62.1%	60.4%	60.2%	80.8%	105%	73%	29.6%	6.73% (active)	44.1%	69.4%	85.6%	101%	43.3%	95.6%	56.4%
S=C(Nc1ccc(OCc2nc3ccc(Cl)cc3[nH]2)cc1)NC1CCCCC1	-68.3% (active)	-1.48% (active)	9.78% (active)	-20.7% (active)	-21.5% (active)	-4.42% (active)	-21.4% (active)	15.6%	-20.6% (active)	-68.4% (active)	7.09% (active)	5.65% (active)	-21.6% (active)	-76.3% (active)	-52.3% (active)	5.6% (active)	-15.9% (active)	-79.3% (active)	33.3%	-37.2% (active)
